Unmarked numbers belong to inactive results. Records with an inconclusive call do not appear. Active and inactive are the calls of the source. Unless noted, calls follow the shape of the dose curve; as a rule, active = well fitted curve in the direction sought with a large enough effect in the repeat runs; inconclusive = weak or mixed curves; inactive = no such curve, though single readings can be large; an effect the other way counts as inactive or inconclusive.

The nature of assay [1]: qHTS assay to identify small molecule agonists of the hypoxia (HIF-1) signaling pathway - cell viability counter screen (AID 1224844; calls by dose curve; also: nearly all actives have a fitted effect of over 50% in size). The essentials:
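Viability counter screen: HRE-bla ME-180 cells plated 5 hrs before compound addition, treated 17 hrs at 37C and 5% CO2, then CellTiter-Glo added after the FRET reporter read; luminescence after 30 min.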
For orientation: qHTS replaces the single test concentration by a dilution series.

Assay [2] in a line: qHTS assay to identify small molecule agonists of H2AX (AID 1224845; active = well fitted activation curve with a large enough effect in the signal ratio in the repeat runs, not every such curve was filed as active; the % refers to the signal ratio). The essentials: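 Phospho-H2AX Ser139 measured by HTRF (ex 320 nm; em 665 and 620 nm) after 24 hr antibody incubation. Compounds, 15 concentrations, 0.76% DMSO, were applied to CHO-K1 cells for 3hr at 37C before lysis.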
A short description of assay [3]: qHTS assay to identify small molecule agonists of the hypoxia (HIF-1) signaling pathway (AID 1224846; active = well fitted activation curve with a large enough effect in the signal ratio in the repeat runs, not every such curve was filed as active; the % refers to the signal ratio). In short, it runs like this: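 Agonist mode reporter screen. ME-180 cells stably expressing bla under HRE control received test compounds in DMSO for 17 hrs (37C, 5% CO2), and beta-lactamase activity was then detected with the CCF4-AM FRET substrate.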
A short description of assay [4]: qHTS RealTime-Glo MT Cell Viability Assay in HepG2 cells - 24 hour (AID 1224867). Also: nearly all actives have a fitted effect of over 50% in size. In short, it runs like this:
(§1)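 HepG2 suspension premixed with RealTime-Glo reagents is plated at 600 cells per well and left 5 h at 37 C/5% CO2. Compounds in DMSO then go in, and bioluminescence reflecting viable cell number is recorded over 40 h.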

The nature of assay [5]: qHTS RealTime-Glo MT Cell Viability Assay in HEK293 cells - 32 hour (AID 1224868). Also: nearly all actives have a fitted effect of over 50% in size. Also: potency is read from the fitted curve at half-maximal effect. The essentials: (§2)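 Reads taken at 0, 8, 16, 24, 32 and 40 h from the same wells. HEK293 cells (600/well) carried RealTime-Glo reagents from seeding, with compound added after a 5 h settle at 37 C.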
The nature of assay [6]: A CellTox Green Cytotoxicity Assay to monitor cytotoxicity in HEK293 cells - 0 hour (AID 1224869). Also: nearly all actives have a fitted effect of over 50% in size. The essentials: (§3)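 Dead-cell fluorescence measured kinetically: asymmetric cyanine dye, HEK293, 600 cells/well, 5 h settle, 23 nL cpd/DMSO, 37 C, reads 0–40 h every 8 h.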
Assay [7] is described as follows: qHTS RealTime-Glo MT Cell Viability Assay in HepG2 cells - 40 hour (AID 1224870). Also: nearly all actives have a fitted effect of over 50% in size. The essentials:
(§4)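 Real-time viability: cells seeded at 600 per well together with NanoLuc and cell-permeant prosubstrate, compounds added after 5 h incubation. Luminescence tracked at 0, 8, 16, 24, 32 and 40 h of exposure.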

Assay [8] in a line: A CellTox Green Cytotoxicity Assay to monitor cytotoxicity in HEK293 cells - 40 hour (AID 1224871). Also: nearly all actives have a fitted effect of over 45% in size. The essentials:
as §3

Assay [9] can be described thus: qHTS RealTime-Glo MT Cell Viability Assay in HEK293 cells - 16 hour (AID 1224872). The essentials:
as §2

Assay [10] can be described thus: qHTS RealTime-Glo MT Cell Viability Assay in HepG2 cells - 8 hour (AID 1224873). Also: nearly all actives have a fitted effect of over 55% in size. The essentials: as §4
Assay [11] is described as follows: qHTS RealTime-Glo MT Cell Viability Assay in HEK293 cells - 40 hour (AID 1224874). Also: nearly all actives have a fitted effect of over 50% in size. Also: potency is read from the fitted curve at half-maximal effect. Particulars: RealTime-Glo luminescence; max response: active compounds read low. The essentials:
(§5)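 600 HEK293 cells per well, dispensed already mixed with RealTime-Glo MT reagents. Compound dosing came 5 h later. The same wells were read for luminescence at 0, 8, 16, 24, 32 and 40 h of exposure at 37 C.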

Assay [12] can be described thus: A CellTox Green Cytotoxicity Assay to monitor cytotoxicity in HepG2 cells - 16 hour (AID 1224876). Also: nearly all actives have a fitted effect of over 45% in size. In short, it runs like this: (§6)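 First, HepG2 cells (600/well) mixed with reagent were plated; second, after 5 h at 37 C they received compounds via pintool; third, fluorescence was measured at 0 h through 40 h at 8 h intervals.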
A short description of assay [13]: qHTS RealTime-Glo MT Cell Viability Assay in HepG2 cells - 32 hour (AID 1224877). Also: nearly all actives have a fitted effect of over 55% in size. The essentials:
as §1

A short description of assay [14]: A CellTox Green Cytotoxicity Assay to monitor cytotoxicity in HepG2 cells - 24 hour (AID 1224878). Also: nearly all actives have a fitted effect of over 45% in size. In short, it runs like this: as §6
Assay [15] in a line: A CellTox Green Cytotoxicity Assay to monitor cytotoxicity in HepG2 cells - 40 hour (AID 1224879). Also: nearly all actives have a fitted effect of over 40% in size. Also: potency is read from the fitted curve at half-maximal effect. In short, it runs like this:
as §6

A short description of assay [16]: qHTS RealTime-Glo MT Cell Viability Assay in HEK293 cells - 0 hour (AID 1224880). Also: top concentration of the series differs between compounds; nearly all actives have a fitted effect of over 45% in size. The essentials: as §5
Assay [17] can be described thus: qHTS assay to identify small molecule agonists of H2AX - cell viability counter screen (AID 1224847; calls by dose curve;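 also: wild-type CHO-K1 cells; top concentration of the series differs between compounds; nearly all actives have a fitted effect of over 30% in size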). The essentials:
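CHO-K1 cells plated overnight at 37C, then exposed 3 h at 37C to compounds at 15 concentrations (0.76% DMSO final). Viability by CellTiter-Glo luminescence after 30 min at room temperature.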

The nature of assay [18]: A CellTox Green Cytotoxicity Assay to monitor cytotoxicity in HEK293 cells - 24 hour (AID 1224875). Also: nearly all actives have a fitted effect of over 45% in size. In short, it runs like this: as §3
Assay [19] is described as follows: qHTS assay to identify small molecule agonists of the estrogen related receptor (ERR) signaling pathway from Tox21 library (AID 1224849; calls by dose curve; also: nearly all actives have a fitted effect of over 15% in size). Conditions: ERR reporter cell line, ONE-Glo luciferase, 18 h; at 42.5 µM (top of the series). In short, it runs like this: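 Quantitative HTS in agonist format: NTP ERR cell line, compounds transferred in DMSO after 6 h plating, 18 h incubation at 37 C, ONE-Glo luminescence endpoint.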

Assay [20] is described as follows: qHTS assay to identify small molecule antagonists of the estrogen related receptor (ERR) signaling pathway from Tox21 library (AID 1224848). Also: nearly all actives have a fitted effect of over 50% in size. In short, it runs like this: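 Luciferase luminescence (ONE-Glo, 30 min room temperature) was the read-out. Cells of the NTP-supplied ERR line, 2,000 per well, were given 6 h at 37 C before compound addition in DMSO and 18 h exposure at 37 C.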
% is scaled to controls: 0 for no effect and ±100 for the full control effect.

With `C#CC(O)(C=CCl)CC` (stereo unspecified), the Potency result in assay [1], in [2], in [4], in [5], in assay [6] and in assay [7] was “inactive” each time. Also, the Potency result in assay [8], in assay [9], in [10], in [12], in [13] and in [14] was “inactive” throughout. Also, in assay [15], the Potency result is “inactive”. Besides, the outcome in assay [3] and in assay [16] was inactive. The max response in assay [11] is 10.1%.
As for `CC(C)OC(=O)Cc1ccccc1`, the Potency entry in assay [1], in [17], in [4], in assay [5], in assay [6] and in [7] was “inactive” each time. Further, the Potency entry in assay [8], in assay [9], in [10], in [18], in assay [12] and in assay [13] was “inactive” each time. Moreover, the Potency result in assay [14] and in assay [15] was “inactive” in each case. For the same compound, the call in [3] and in assay [16] was inactive. Besides, the max response in assay [11] was 5.49%.
Turning to `SCc1ccccc1`, the Potency entry in [1], in assay [2], in assay [4], in [5], in [6] and in assay [7] was “inactive” in each case. Also, the Potency entry in assay [8], in [9], in assay [10], in [18], in [12] and in [13] was “inactive” in each case. Also, the Potency result in assay [14] and in [15] was “inactive” each time. Also, the outcome in [3] and in assay [16] was inactive. Besides, the max response in [11] is 5.57%.
`Cc1ccccc1`: the Potency result in assay [1], in [2], in [4], in [5], in [7] and in [9] was “inactive” in each case. The Potency entry in [10], in assay [18], in assay [12], in assay [13], in assay [14] and in assay [15] was “inactive” in each case. For the same compound, the result in assay [3] and in assay [16] was inactive. Besides, in assay [11], the max response is 11.7%.
Consider `C=CCN1C[C@H](C)N([C@H](c2ccc(C(=O)N(CC)CC)cc2)c2cccc(OC)c2)C[C@H]1C`, for which the Potency entry in assay [1], in assay [2], in assay [4], in assay [6], in assay [7] and in assay [10] was “inactive” throughout. Also, the Potency result in assay [12], in [13] and in assay [14] was “inactive” throughout. Besides, the activity change, positive = activation in [19] is -5.94%. Moreover, the values for the Potency in [5], in assay [11] and in [15] were 19 µM (active), 19 µM (active) and 21.3 µM (active), respectively. Moreover, the compound was called inactive in assay [16].
Regarding `Cc1cccc(C)c1NC1=NCCCS1`, the Potency result in assay [1], in assay [2], in assay [20], in assay [4], in assay [5] and in assay [7] was “inactive” in each case. For the same compound, the Potency result in assay [8], in assay [9], in assay [10], in assay [18], in assay [12] and in [13] was “inactive” in each case. In addition, the Potency entry in [14] and in [15] was “inactive” throughout. Besides, the activity change, positive = activation in [19] is 4.81%. In addition, in [11], the max response is 0.136%. In assay [16], the compound was classed as inactive.
`CCCCC#N`: the Potency entry in assay [1], in assay [2], in assay [4], in assay [5], in assay [7] and in [9] was “inactive” each time. Also, the Potency result in assay [10], in assay [18], in assay [12], in [13], in assay [14] and in assay [15] was “inactive” in each case. Also, the call in assay [3] and in [16] was inactive. Moreover, the max response in assay [11] was -2.33%.

For the origin of these results see PubChem BioAssay (Tox21).
